TDP1 cell noCPT – qHTS for Inhibitors of human tyrosyl-DNA phosphodiesterase 1 (TDP1): qHTS in cells in absence of CPT; DT40 Tdp1-/- hTDP1 cells, no CPT, ATP luminescence, 48 h; Potency, µM (top dose mostly 46.2 µM), inactives show top-dose activity change, negative = growth inhibition, most hits filed as inhibitors; 15% of 420,000 active; AID 686978, 2013; note: % is set by controls: 0 for no effect and ±100 for the full control effect; nearly all actives have a fitted effect of over 55% in size
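Chicken DT40 Tdp1-/- cells complemented with human TDP1, screened without camptothecin (DMSO vehicle only), 400 cells/well. Compounds pin-transferred, cells incubated at 37 °C for at least 48 hr. Growth read as ATP-dependent luminescence (CellTiter-Glo, 30 min at RT).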
TGFb SMAD3 inh – blocks TGF-b signaling; HepG2 CAGA-GFP TGF-b/SMAD3 reporter, GFP fluorescence, 18 h; TGF-beta stimulated, 500 pg/mL final; Potency, µM (titrated, usually from 46.1 µM), for inactives: at the highest dose activity, negative = inhibition, most hits filed as inhibitors; 1.2% of 410,000 active; AID 588855; note: % is set by controls: 0 for no effect and ±100 for the full control effect; nearly all actives have a fitted effect of over 65% in size
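GFP signal (ex488/em500-530) from TGF-beta-stimulated HEPG2 CAGA-GFP cells, 500 pg/mL final, 18 h at 37 degrees C in DMEM plus 1% FBS, normalized to unstimulated and DMSO-stimulated controls.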
HT1080-NT tox – kills 2HG-producing HT-1080-NT fibrosarcoma cells; HT-1080-NT fibrosarcoma viability, CellTiter-Glo ATP luminescence, 48 h; Potency, µM (highest dose often 46.1 µM), inactives show at the highest dose activity, negative = less viability, usual class: cytotoxic; 1.6% of 360,000 active; AID 686970;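 note: NT is the 2HG producing partner of a matched IDH1 knockdown line; 0% = DMSO-treated cells and -100% = media-only wells without cells; nearly all actives have a fitted effect of over 55% in size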
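Fibrosarcoma NT cells, 750 per well in 5% FBS RPMI, were exposed to compound for 48 hours. Viability: CellTiter-Glo luminescence.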
HepG2 tox – HepG2 cytotoxicity, counter-screen for TGF-b inhibitors; Potency, µM (highest dose often 46.1 µM), inactives show top-dose activity change, negative = cytotoxicity, usual class: cytotoxic; HepG2 CAGA-GFP viability, ATP luminescence, 18 h; 0.76% of 410,000 active
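CellTiter-Glo luminescence gave cytotoxicity after 18 hours at 37 degrees C. The cells were HepG2 CAGA-GFP in 1% FBS DMEM, stimulated with 500 pg/mL TGF-beta after compound addition. %Activity was normalised to no-cell wells (complete cell-killing) and DMSO (no toxicity), and curves were fitted and classified.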
HT1080 IDH1KD tx – kills HT-1080 cells with IDH1 knockdown. HT-1080 IDH1 knockdown viability, ATP luminescence, 48 h. Potency, µM (titrated, usually from 46.1 µM), inactives show at the highest dose activity, negative = toxicity, actives largely listed as cytotoxic. 2% of 360,000 active. AID 686971;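 note: 0% = DMSO wells and -100% = cell-free medium wells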
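Viability of IDH1-knockdown HT-1080 fibrosarcoma cells was assessed by CellTiter-Glo after 48 h at 37 °C with titrated compound; concentration-effect curves were classified by fit quality and response size.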
TDP1 cell CPT – DT40-hTDP1 cell growth loss with CPT; chicken DT40 Tdp1-/-;hTDP1 cells + 20 nM CPT, ATP luminescence, 48 h; Potency, µM (doses to about 46.2 µM), for the others: at the highest dose activity change, negative = growth inhibition, usual class: inhibitors; 12% of 420,000 active; AID 686979; note: % is set by controls: 0 for no effect and ±100 for the full control effect; nearly all actives have a fitted effect of over 55% in size
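Chicken DT40 Tdp1-/- cells complemented with human TDP1, 400 cells/well, exposed to compounds plus 20 nM camptothecin for at least 48 h at 37 C; viability read as ATP content by CellTiter-Glo luminescence.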
Numbers without * were called inactive. Only some compounds are listed: those with a hit (about 17% of all), similar ones and a draw of the others. Calls come from the whole dose curve; as a rule, active = well fitted curve in the direction sought with a large enough effect; inconclusive = small, poorly fitted or top-dose-only effect, or another doubt; inactive = no such curve, though single readings can be large; an effect the other way counts as inactive or inconclusive. Potency is the fitted concentration of half-maximal effect.

Screening C#CCN(C(=O)c1ccc(OC2CCN(C(=O)CCOC)CC2)cc1)C1CCCCC1 returned TDP1 cell noCPT inconclusive, TGFb SMAD3 inh -30%, HT1080-NT tox 1%, HepG2 tox -15%, HT1080 IDH1KD tx -9% and TDP1 cell CPT 23µM*.
Screening Nc1ncc(-c2ccccc2)c(-c2ccc(OCc3ccccc3)cc2O)n1 returned TDP1 cell noCPT inconclusive, TGFb SMAD3 inh inconclusive, HT1080-NT tox inconclusive, HepG2 tox 18µM*, HT1080 IDH1KD tx inconclusive and TDP1 cell CPT inconclusive.
CC(=O)N1CC2(CC(c3ccccc3F)=NO2)CN1c1ccc(Cl)cc1 (stereo not drawn) was read as TDP1 cell noCPT inconclusive, TGFb SMAD3 inh -5%, HT1080-NT tox 8%, HepG2 tox -22%, HT1080 IDH1KD tx 3% and TDP1 cell CPT inconclusive.
For CCN(C(=O)c1cccn(Cc2ccccc2C)c1=O)c1ccccc1 the results were TDP1 cell noCPT inconclusive, TGFb SMAD3 inh 11%, HepG2 tox -6% and TDP1 cell CPT -5%.
Screening CC1CC(C)CN(S(=O)(=O)c2cc3c4c(c2)CCC(=O)N4CCC3)C1 (stereo not drawn) returned TDP1 cell noCPT 18µM*, TGFb SMAD3 inh -11%, HT1080-NT tox 1%, HepG2 tox -2%, HT1080 IDH1KD tx -1% and TDP1 cell CPT inconclusive.
For COc1ccc(C2=NN(C(=O)CN3CCCC3)C(c3ccc(OC)cc3)C2)cc1 (stereo not drawn) the results were TDP1 cell noCPT -29%, TGFb SMAD3 inh 0%, HT1080-NT tox -1%, HepG2 tox -12%, HT1080 IDH1KD tx -5% and TDP1 cell CPT -13%.
For CCCC(=O)N(CCN1CCOCC1)c1nc2c(OC)ccc(OC)c2s1 the results were TDP1 cell noCPT 11%, TGFb SMAD3 inh 8%, HT1080-NT tox -9%, HepG2 tox -3%, HT1080 IDH1KD tx 1% and TDP1 cell CPT -9%.
`COc1cccc2sc(=NC(=O)CCS(=O)(=O)c3ccc(C)cc3)n(C)c12` gave TDP1 cell noCPT 21µM*, TGFb SMAD3 inh -3%, HT1080-NT tox 1%, HepG2 tox -16%, HT1080 IDH1KD tx 2% and TDP1 cell CPT inconclusive.
CCCCNC(C(=O)Nc1ccc(Cl)c([N+](=O)[O-])c1)c1ccccc1 (stereo not drawn) was read as TDP1 cell noCPT 21µM*, TGFb SMAD3 inh inconclusive, HT1080-NT tox -16%, HepG2 tox -20%, HT1080 IDH1KD tx -6% and TDP1 cell CPT inconclusive.
For CC(=O)c1cc2c(cc1NC(=O)CSc1ncccn1)OCO2 the results were TDP1 cell noCPT -23%, TGFb SMAD3 inh -5%, HT1080-NT tox -1%, HepG2 tox -2%, HT1080 IDH1KD tx -4% and TDP1 cell CPT -12%.
Screening COc1ccc(C(=O)Nc2ccc(NC(=O)c3cccc(OC)c3)cn2)cc1 returned TDP1 cell noCPT -16%, TGFb SMAD3 inh inconclusive, HT1080-NT tox 21µM*, HepG2 tox -23%, HT1080 IDH1KD tx inconclusive and TDP1 cell CPT inconclusive.
Screening CSc1ccc(/C=C/c2ccc3cccc(O)c3n2)cc1 returned TDP1 cell noCPT 21µM*, TGFb SMAD3 inh -20%, HT1080-NT tox inconclusive, HepG2 tox -37%, HT1080 IDH1KD tx inconclusive and TDP1 cell CPT 16µM*.
CCc1nc2c(OCc3ccc(Cl)cc3Cl)cccn2c1N(C)C(=O)C1CC1 was read as TDP1 cell noCPT inconclusive, TGFb SMAD3 inh inconclusive, HT1080-NT tox inconclusive, HepG2 tox -30%, HT1080 IDH1KD tx -20% and TDP1 cell CPT inconclusive.
For O=C(COC(=O)c1ccc(Cl)nc1)c1ccc2c(c1)OCCO2 the results were TDP1 cell noCPT -3%, TGFb SMAD3 inh -3%, HT1080-NT tox -5%, HepG2 tox -5%, HT1080 IDH1KD tx -9% and TDP1 cell CPT inconclusive.
CCCCC(=O)NC(c1ccc(Cl)cc1)c1ccc2cccnc2c1O (stereo not drawn) was read as TDP1 cell noCPT 1.2µM*, TGFb SMAD3 inh inconclusive, HT1080-NT tox inconclusive, HepG2 tox -60%, HT1080 IDH1KD tx inconclusive and TDP1 cell CPT 1.3µM*.
Screening Cc1ccc(NNC(=S)Nc2ccc(C(C)C)cc2)c(C)c1 returned TDP1 cell noCPT 16µM*, TGFb SMAD3 inh inconclusive, HT1080-NT tox -5%, HepG2 tox -14%, HT1080 IDH1KD tx -14% and TDP1 cell CPT inconclusive.

Screening results deposited in PubChem BioAssay by National Center for Advancing Translational Sciences (NCATS).
